According to the supplement of paper PMC11732987, “Enantioselective OTUD7B fragment discovery through chemoproteomics screening and high-throughput optimisation” (Communications Chemistry, 2025):

Assays:
Experiment in all cases: log2 ratio of Biotin-Ahx-Ub-VS probe labelling (fragment/DMSO); higher = less target engagement (more negative = stronger competition), active = hit call of the paper (q ≤ 0.05, log2 ratio ≤ -1)
Details in all cases: compound concentration: 200 uM; treatment time: 3 h
USP19 = biological target: T1, USP19 (UniProt O94966)
T1 sequence (whole entry): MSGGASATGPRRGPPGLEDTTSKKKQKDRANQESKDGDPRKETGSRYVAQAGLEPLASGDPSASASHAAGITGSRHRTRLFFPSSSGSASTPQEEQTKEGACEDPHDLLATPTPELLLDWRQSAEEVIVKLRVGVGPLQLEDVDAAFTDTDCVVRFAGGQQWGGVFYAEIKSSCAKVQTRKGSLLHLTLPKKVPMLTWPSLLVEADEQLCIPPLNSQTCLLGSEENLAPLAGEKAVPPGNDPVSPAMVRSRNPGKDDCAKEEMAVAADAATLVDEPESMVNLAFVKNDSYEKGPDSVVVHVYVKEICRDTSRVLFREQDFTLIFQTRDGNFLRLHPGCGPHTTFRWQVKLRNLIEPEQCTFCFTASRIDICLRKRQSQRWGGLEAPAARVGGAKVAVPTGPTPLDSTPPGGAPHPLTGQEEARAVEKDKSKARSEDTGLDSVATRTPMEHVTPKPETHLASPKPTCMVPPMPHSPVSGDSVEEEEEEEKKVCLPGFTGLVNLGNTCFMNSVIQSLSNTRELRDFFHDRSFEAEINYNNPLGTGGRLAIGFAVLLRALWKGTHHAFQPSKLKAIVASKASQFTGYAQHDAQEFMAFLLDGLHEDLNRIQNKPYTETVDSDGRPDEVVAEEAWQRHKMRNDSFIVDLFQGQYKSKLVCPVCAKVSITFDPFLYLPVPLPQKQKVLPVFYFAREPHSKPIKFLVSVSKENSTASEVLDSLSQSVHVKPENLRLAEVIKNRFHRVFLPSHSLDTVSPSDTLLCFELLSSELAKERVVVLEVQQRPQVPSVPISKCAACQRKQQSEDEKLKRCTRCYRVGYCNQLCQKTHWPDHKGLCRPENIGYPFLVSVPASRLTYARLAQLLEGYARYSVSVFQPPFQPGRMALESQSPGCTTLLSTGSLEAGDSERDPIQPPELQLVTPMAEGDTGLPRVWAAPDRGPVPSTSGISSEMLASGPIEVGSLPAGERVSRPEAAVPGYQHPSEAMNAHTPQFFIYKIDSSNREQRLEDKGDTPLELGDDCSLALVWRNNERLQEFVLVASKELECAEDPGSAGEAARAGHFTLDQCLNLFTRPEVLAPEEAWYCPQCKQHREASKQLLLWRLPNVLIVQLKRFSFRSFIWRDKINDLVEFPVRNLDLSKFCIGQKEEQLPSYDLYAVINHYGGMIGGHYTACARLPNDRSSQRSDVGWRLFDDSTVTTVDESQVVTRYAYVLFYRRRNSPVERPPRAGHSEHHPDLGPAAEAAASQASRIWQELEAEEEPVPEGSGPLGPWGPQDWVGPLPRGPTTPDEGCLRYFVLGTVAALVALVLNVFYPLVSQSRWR
Procedure, shortened: (§1)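 The table lists average log2 ratios of fragment over vehicle, from an unpaired t-test on global-median-normalised Spectronaut label-free quantities. Proteins with ≥2 unique peptides were used. Samples were HEK293T lysate (495 µg) treated in triplicate with fragment at 200 µM or vehicle for 3 h, then with Biotin-Ahx-Ub-VS (0.5 µM final) for 1 h, with labelled DUBs NeutrAvidin-enriched and run by diaPASEF LC-MS/MS.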

USP22 = biological target: T2, USP22 (UniProt Q9UPT9)
T2 sequence (whole entry): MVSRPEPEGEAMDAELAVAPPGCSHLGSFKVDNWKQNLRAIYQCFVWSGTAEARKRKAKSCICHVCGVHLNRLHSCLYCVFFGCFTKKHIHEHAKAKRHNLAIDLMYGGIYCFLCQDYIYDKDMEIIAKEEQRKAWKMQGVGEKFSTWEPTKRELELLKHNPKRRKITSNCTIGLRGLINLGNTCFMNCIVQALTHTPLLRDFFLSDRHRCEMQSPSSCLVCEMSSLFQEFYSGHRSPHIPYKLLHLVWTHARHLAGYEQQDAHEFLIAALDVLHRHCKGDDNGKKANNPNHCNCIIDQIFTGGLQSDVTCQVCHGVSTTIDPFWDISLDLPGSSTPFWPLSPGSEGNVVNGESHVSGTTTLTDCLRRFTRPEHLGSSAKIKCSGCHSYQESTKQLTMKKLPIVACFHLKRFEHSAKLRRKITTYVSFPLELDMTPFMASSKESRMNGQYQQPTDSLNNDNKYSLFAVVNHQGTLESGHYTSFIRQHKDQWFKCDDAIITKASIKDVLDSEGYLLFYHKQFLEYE
Procedure, shortened: as §1

USP24 = USP24 (UniProt Q9UPU5)
Procedure, shortened: as §1

USP25 = biological target: T3, USP25 (UniProt Q9UHP3)
T3 sequence (whole entry): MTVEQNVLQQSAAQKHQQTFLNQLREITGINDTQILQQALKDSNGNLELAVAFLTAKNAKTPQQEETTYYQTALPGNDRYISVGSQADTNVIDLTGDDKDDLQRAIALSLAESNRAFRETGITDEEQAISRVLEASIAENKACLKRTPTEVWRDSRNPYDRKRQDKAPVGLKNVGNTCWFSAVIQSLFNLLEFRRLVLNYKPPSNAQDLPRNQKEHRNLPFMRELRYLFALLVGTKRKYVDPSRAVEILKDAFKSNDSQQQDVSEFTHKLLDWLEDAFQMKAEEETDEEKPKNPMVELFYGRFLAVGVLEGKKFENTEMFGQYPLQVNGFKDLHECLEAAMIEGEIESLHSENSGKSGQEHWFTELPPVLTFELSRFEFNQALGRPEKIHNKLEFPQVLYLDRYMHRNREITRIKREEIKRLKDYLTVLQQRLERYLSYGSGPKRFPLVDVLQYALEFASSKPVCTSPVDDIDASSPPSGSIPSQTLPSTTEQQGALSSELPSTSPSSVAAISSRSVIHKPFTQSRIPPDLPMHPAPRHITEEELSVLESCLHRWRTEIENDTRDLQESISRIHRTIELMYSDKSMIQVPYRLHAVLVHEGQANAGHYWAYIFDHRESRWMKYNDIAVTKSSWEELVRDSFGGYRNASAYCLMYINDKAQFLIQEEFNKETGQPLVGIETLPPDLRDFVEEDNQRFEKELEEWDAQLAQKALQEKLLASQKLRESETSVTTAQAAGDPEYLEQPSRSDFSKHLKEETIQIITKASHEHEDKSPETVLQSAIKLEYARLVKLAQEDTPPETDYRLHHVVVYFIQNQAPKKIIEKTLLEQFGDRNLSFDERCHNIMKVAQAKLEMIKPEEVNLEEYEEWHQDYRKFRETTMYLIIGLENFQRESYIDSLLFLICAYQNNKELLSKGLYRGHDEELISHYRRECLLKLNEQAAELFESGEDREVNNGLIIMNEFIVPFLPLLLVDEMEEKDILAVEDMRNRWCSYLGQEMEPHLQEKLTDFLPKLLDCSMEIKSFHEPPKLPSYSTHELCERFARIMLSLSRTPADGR
Procedure, shortened: as §1

USP28 = biological target: T4, USP28 (UniProt Q96RU2)
T4 sequence (whole entry): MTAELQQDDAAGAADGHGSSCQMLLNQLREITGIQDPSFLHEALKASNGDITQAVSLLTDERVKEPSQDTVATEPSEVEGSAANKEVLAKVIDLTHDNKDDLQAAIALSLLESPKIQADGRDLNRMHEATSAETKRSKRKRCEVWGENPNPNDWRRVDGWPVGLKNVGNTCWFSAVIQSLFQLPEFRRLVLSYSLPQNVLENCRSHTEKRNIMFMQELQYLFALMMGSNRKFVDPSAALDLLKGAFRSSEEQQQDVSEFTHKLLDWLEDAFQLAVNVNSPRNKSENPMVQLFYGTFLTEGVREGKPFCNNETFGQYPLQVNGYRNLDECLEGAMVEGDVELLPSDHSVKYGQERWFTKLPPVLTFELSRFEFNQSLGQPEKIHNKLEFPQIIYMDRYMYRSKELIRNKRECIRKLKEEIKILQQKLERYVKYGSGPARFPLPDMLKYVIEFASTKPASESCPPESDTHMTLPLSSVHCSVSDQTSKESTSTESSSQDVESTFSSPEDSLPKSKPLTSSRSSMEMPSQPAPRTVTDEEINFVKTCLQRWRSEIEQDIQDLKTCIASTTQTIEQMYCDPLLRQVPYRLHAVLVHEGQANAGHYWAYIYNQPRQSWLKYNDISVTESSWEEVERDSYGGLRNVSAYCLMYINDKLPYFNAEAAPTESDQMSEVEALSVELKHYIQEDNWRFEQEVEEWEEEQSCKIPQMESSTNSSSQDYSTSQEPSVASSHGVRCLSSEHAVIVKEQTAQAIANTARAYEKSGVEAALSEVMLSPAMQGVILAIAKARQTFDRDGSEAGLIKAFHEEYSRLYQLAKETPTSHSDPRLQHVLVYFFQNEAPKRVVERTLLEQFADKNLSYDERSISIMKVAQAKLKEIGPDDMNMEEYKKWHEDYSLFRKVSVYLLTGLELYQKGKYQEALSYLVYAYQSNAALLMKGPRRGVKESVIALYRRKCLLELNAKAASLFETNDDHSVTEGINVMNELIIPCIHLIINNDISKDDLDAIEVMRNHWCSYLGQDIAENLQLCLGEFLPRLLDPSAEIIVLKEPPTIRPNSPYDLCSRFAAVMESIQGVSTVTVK
Procedure, shortened: as §1

Measured: log2 ratio of Biotin-Ahx-Ub-VS probe labelling

Chain of USP24 (Q9UPU5 whole entry): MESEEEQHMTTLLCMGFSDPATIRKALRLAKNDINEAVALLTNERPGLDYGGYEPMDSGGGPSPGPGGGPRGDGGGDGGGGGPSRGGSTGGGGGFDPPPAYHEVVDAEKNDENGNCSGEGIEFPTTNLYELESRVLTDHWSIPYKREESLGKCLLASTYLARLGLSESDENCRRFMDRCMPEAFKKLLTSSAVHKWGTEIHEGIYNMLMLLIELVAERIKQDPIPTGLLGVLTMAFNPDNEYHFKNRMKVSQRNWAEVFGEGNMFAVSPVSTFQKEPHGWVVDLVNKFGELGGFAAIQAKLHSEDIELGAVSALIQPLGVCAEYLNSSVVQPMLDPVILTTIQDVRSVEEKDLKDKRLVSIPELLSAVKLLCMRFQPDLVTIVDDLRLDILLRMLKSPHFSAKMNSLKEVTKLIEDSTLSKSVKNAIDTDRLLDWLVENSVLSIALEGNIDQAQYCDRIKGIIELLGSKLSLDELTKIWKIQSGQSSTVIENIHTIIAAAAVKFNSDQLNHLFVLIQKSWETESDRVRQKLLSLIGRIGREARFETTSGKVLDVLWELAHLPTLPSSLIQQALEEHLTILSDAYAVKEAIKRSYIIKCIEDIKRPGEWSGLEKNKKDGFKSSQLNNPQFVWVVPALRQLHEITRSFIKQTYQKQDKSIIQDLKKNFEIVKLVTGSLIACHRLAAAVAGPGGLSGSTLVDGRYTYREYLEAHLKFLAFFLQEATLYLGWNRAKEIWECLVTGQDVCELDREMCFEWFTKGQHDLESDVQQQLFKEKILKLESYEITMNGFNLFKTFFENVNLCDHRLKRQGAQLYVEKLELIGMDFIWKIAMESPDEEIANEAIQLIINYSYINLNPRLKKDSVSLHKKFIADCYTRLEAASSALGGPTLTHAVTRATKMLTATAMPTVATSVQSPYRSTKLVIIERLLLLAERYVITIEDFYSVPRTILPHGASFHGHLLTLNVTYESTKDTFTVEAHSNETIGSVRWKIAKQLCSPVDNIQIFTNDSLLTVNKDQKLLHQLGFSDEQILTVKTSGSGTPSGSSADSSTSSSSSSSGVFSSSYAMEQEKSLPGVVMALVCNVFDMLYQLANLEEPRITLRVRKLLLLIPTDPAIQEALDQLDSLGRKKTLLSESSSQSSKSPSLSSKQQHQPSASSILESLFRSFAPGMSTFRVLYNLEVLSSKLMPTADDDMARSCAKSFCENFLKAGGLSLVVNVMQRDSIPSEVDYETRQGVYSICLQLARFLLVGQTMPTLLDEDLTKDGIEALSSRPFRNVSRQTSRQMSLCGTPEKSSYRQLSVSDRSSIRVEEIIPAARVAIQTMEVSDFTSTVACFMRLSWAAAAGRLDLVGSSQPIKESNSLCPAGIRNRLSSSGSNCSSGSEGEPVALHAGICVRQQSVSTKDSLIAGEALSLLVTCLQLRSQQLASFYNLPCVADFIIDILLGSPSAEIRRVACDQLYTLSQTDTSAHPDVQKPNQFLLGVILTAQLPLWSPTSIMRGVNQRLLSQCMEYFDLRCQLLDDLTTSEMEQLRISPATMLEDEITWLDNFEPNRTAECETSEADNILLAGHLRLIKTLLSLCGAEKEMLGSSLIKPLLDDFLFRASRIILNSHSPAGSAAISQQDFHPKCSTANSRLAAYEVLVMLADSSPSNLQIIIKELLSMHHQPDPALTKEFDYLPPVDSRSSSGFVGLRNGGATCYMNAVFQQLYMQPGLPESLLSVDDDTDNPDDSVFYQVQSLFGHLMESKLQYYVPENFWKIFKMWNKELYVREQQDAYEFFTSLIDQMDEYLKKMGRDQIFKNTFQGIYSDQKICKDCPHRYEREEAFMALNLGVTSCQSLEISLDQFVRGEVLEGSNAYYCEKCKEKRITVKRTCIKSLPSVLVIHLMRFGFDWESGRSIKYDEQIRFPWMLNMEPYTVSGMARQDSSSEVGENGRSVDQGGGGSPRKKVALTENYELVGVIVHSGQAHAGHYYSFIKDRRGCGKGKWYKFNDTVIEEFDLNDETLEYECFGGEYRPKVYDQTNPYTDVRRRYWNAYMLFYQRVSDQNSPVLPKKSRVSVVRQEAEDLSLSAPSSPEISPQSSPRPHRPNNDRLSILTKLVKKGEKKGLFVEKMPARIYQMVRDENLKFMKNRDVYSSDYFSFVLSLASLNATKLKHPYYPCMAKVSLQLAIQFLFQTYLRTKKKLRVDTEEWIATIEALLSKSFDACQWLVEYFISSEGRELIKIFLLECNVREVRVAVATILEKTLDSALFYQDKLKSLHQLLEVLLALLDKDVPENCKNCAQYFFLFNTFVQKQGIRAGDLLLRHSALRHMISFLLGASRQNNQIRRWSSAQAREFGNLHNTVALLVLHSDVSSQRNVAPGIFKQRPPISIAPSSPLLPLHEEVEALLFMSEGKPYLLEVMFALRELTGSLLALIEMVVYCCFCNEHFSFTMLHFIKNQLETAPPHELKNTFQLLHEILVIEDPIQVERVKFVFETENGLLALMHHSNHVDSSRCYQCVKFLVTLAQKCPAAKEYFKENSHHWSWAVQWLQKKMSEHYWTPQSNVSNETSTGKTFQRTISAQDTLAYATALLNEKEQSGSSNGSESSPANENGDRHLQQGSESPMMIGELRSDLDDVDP

Cl.O=C(CCl)N1CCC(Cc2nccs2)C1 (stereo not given)
inactive: USP19 -0.32 | USP22 0.0323 | USP24 -0.414 | USP25 -0.365 | USP28 -0.389
